Over roughly 35,000 sequences, “fluorescence intensity (a.u.)” has its median near 10,000; the highest 2% begin near 52,000. This is one part of a sample in which the highest values are shown more often than they occur.
Target: T1, OsWOX13 (Oryza sativa, UniProt Q5QMM3 1-267)
T1 sequence: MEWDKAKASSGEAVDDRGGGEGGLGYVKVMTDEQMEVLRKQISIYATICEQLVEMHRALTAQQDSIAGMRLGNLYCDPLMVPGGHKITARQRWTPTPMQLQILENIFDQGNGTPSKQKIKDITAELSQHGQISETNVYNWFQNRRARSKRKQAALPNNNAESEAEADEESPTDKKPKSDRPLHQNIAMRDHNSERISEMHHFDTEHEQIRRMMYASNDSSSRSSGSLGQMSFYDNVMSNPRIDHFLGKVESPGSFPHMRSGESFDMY
Test: protein-binding microarray (RPBM); PBS, 2% BSA, 51.3 ng/ul salmon testes DNA, 50 uM zinc acetate, 200 nM TF, 25 C, 1 h; high values mean tight binding
Conditions: protein: recombinant; tags: N-terminal polyhistidine and DsRed monomer fusion (pET32a); label: CyDye5-dUTP incorporated in the synthesized complementary strand; 3' TTTTT single-stranded linker to array surface; dsDNA, one strand shown
Procedure, shortened: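 Binding signal here means per-feature fluorescence intensity in arbitrary units. The values were read on an Axon 4000B scanner after a custom Agilent array, double-stranded by primer extension with Cy5-dUTP, was incubated with 200 nM protein at 25 °C for 1 h in PBS with 2% BSA, salmon testes DNA and 50 µM zinc acetate, then washed. The proteins were transcription factors with an N-terminal polyhistidine tag and DsRed, expressed in E. coli BL21-CodonPlus and purified on Ni–NTA.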

Sequence | binding signal
ATTGGACCTGAACACTGCTAATTAATTGGTATAAGTCATCCGGAGTCACCTAGTGCAG | 8360 fluorescence intensity (a.u.)
TAAATTGCGCAAAATTTATTCACGTAGATTAAGAGTCCATCGGAGTCACCTAGTGCAG | 10700 fluorescence intensity (a.u.)
ATGATTGATTGTAAATTAGGTTGAATAATTGATATATACTCGGAGTCACCTAGTGCAG | 54800 fluorescence intensity (a.u.)
ACCATCATCAATTGATAGTTCTTGTTTCTCTAGTAGTAAGCGGAGTCACCTAGTGCAG | 9360 fluorescence intensity (a.u.)
CCCGATTGACAAGCTGACTCAGCATGGAGGGACCCACATGCGGAGTCACCTAGTGCAG | 37700 fluorescence intensity (a.u.)
CGCGCCAATCATCTCCCGCTCCCTCTTATCCTCCCCTCTCCGGAGTCACCTAGTGCAG | 14100 fluorescence intensity (a.u.)
TTTAATTGAACTTGAGTGGTCCAGGTATTAAATGTGGGTCCGGAGTCACCTAGTGCAG | 52200 fluorescence intensity (a.u.)
AGTGATCATTGATCTAAACTACTTGCAGGTGACGCACACGCGGAGTCACCTAGTGCAG | 6200 fluorescence intensity (a.u.)
AAAATCACTGGATTAATTGATTGCGTCGTACTATCATTGCCGGAGTCACCTAGTGCAG | 64600 fluorescence intensity (a.u.)
CTATCATATTGACAGCTTTGTAATTGCTTTTGACAGGTTCCGGAGTCACCTAGTGCAG | 26400 fluorescence intensity (a.u.)
AGAGATTATTGAATATTGTTGCGATGACTTATAATCTTATCGGAGTCACCTAGTGCAG | 5070 fluorescence intensity (a.u.)
CCCGCTTGAATGGATGGCAATCAACACAAGGAACAGACCGCGGAGTCACCTAGTGCAG | 13700 fluorescence intensity (a.u.)
CACTAATTGATCAATTGCACAACAAATTGCTTGAATAACGCGGAGTCACCTAGTGCAG | 59900 fluorescence intensity (a.u.)
TTTTATCTCACCAATCAATTTAATTTCTTTATTTATTTTCCGGAGTCACCTAGTGCAG | 6870 fluorescence intensity (a.u.)
AATTGACGTAATTTCAGGTCGTATTTGTGGTGCAACAACCCGGAGTCACCTAGTGCAG | 16600 fluorescence intensity (a.u.)
CCCTCCAATCAAATTAACCTCCATATCTCTAGCAATCTGCCGGAGTCACCTAGTGCAG | 29800 fluorescence intensity (a.u.)
GTTACTGCATGATTTGCTAGATGTATTTTATGACAACAGACGGAGTCACCTAGTGCAG | 12900 fluorescence intensity (a.u.)
CACTGATTTTGATAGTTGAGGGACCCGTTGTATTTGATTTCGGAGTCACCTAGTGCAG | 21500 fluorescence intensity (a.u.)
ACATGGGAATTTTGGTGGGATGGGGATGGGGATGGGGAATCGGAGTCACCTAGTGCAG | 7450 fluorescence intensity (a.u.)
ATTGATTGTAGCCAAAATAAATTTTACTAAATTTTGCCAACGGAGTCACCTAGTGCAG | 32500 fluorescence intensity (a.u.)
GTTACCTATTAATTAATAGGAAGATGATATAAATAGTTTACGGAGTCACCTAGTGCAG | 19400 fluorescence intensity (a.u.)
TGGTAATTTTATGATTAAATTGACACTAACAAACTTATAGCGGAGTCACCTAGTGCAG | 57200 fluorescence intensity (a.u.)
GTTAATTAATTATATTATAATAATTCTCTCAATTTGTCGCCGGAGTCACCTAGTGCAG | 65500 fluorescence intensity (a.u.)
CTAAAATTACATATGTAATTTAGGCACTTACATATGTAATCGGAGTCACCTAGTGCAG | 19500 fluorescence intensity (a.u.)

Sequence | binding signal
CTTGATTAGAATGTTTAATAACTTGTATCCGTCATGCCTGCGGAGTCACCTAGTGCAG | 60200 fluorescence intensity (a.u.)
GTTGATTTGTGTTTTGACTTTTGAAAAGACTACTGTTACTCGGAGTCACCTAGTGCAG | 27500 fluorescence intensity (a.u.)
TCCCAATTAAGTCAATCAGTAATAATAAATAATTATGAACCGGAGTCACCTAGTGCAG | 32500 fluorescence intensity (a.u.)
AAGATTGAAGGCAACCAAACCAACAAGGATGGATGCTTCTCGGAGTCACCTAGTGCAG | 16500 fluorescence intensity (a.u.)
AATGTCTGCAATTAATCAATCTGTTAATCTGTTATTAGTACGGAGTCACCTAGTGCAG | 21900 fluorescence intensity (a.u.)
TATGCAGTTTTACAATAATTTAATTAAAGTACAGTTTTGTCGGAGTCACCTAGTGCAG | 5420 fluorescence intensity (a.u.)
AATGCAGGAACAGCATAAGCTTTGCGTATATTTGTATTAACGGAGTCACCTAGTGCAG | 65500 fluorescence intensity (a.u.)
GGCTTTCCAGTTGATAAATCAATCATCATCCCCTTGATCGCGGAGTCACCTAGTGCAG | 8410 fluorescence intensity (a.u.)
ATGTTCCTGATTACCCGGTTAGTAAAATTTGAATCGTACTCGGAGTCACCTAGTGCAG | 10600 fluorescence intensity (a.u.)
GTAGTTAACCATTTAACCTGATGATGTGAGGACGAAAGAACGGAGTCACCTAGTGCAG | 4950 fluorescence intensity (a.u.)
ATGATTGATTTGGGTAACATACCAAACACCAAACAGTTCACGGAGTCACCTAGTGCAG | 56600 fluorescence intensity (a.u.)
TGCTAATTGGGGATTTTCACATTCATGCTGTGTTAGCAGGCGGAGTCACCTAGTGCAG | 54700 fluorescence intensity (a.u.)
ACGATCAAATTTAGACATGGAAACTCGTGACTGTGCTTATCGGAGTCACCTAGTGCAG | 6550 fluorescence intensity (a.u.)
ATATTTTAAATAGTACTAAATTATTCTATAAATTTGGTCACGGAGTCACCTAGTGCAG | 4350 fluorescence intensity (a.u.)
GAGTTTAATTAATTAATTTCTTAAAATTGATGTCATCACACGGAGTCACCTAGTGCAG | 54800 fluorescence intensity (a.u.)
TCGTAAATTTAAATCCATAGATTTAAGGAATACTTAGGCTCGGAGTCACCTAGTGCAG | 25900 fluorescence intensity (a.u.)
ATATAATAGCTAATCAAACACTAGTCCGAAGACGTAGTATCGGAGTCACCTAGTGCAG | 21700 fluorescence intensity (a.u.)
ATAATGGATTGCTTGTTCCAGCACTGAATGTGCTGCCAAGCGGAGTCACCTAGTGCAG | 6550 fluorescence intensity (a.u.)
TTGGTGATATTGATGGAGCATGTTTTATTTGATAGAATAGCGGAGTCACCTAGTGCAG | 3390 fluorescence intensity (a.u.)
CTCTCTAGTAATTATCCATGTGCTCGTCTGGTTGGATTGGCGGAGTCACCTAGTGCAG | 5240 fluorescence intensity (a.u.)
CTCTCGATTGATTACCTAGTACTACTGCAATTCACATTGTCGGAGTCACCTAGTGCAG | 52200 fluorescence intensity (a.u.)
GATTAGATTGATCATTGATCGATCAGTGCCATTAATTGAGCGGAGTCACCTAGTGCAG | 30900 fluorescence intensity (a.u.)
ATAAAGACTGTTCAATCATGATGAAGCTTTACGTAAGCGGCGGAGTCACCTAGTGCAG | 34900 fluorescence intensity (a.u.)
